Source: PubChem
The list is not random: actives were taken first. Their share in the collection is about 10%.
HCT116 PTEN-null – growth suppressors of cells with PTEN tumor suppressor deletion. HCT116 PTEN-null viability, CellTiter-Glo, 60 h; hits give low values. viability, % at 10 µM. 140,000 tested, 1.2% active;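 active = viability at or below a set limit, 4 SD under the median of all tested compounds, cut at about 3.7% in these data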;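 note: PTEN knockout HCT116 line with beta catenin targeted HCT116 as companion control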
bCat KO growth – beta-catenin-lacking colon tumor cell growth suppression | HCT116 beta-catenin knockout viability, CellTiter-Glo, 60 h; hits give low values | viability, % at 10 µM | 140,000 tested, 1.5% active;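 active = viability at or under a set limit, the compound median less 4 SD, cut at about 6% in these data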
INS promoter inh – TRM-6 insulin promoter activity inhibition. TRM-6 cells (human fetal islet line), insulin promoter-eGFP reporter, imaging; reporter expression induced with tamoxifen. inhibition, % at 2 µM. 130,000 tested, 0.9% active. AID 1273;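 active = inhibition above the mean plus 3 SD, with well images judged a real hit on visual review, cut at about 60% in these data, passing the limit was not always enough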
L major viab – reduces viability of Leishmania major promastigotes; inhibition, % at 10 µM; resazurin fluorescence viability; 200,000 tested, 9% active; in the data active = inhibition above about 50%;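 note: promastigotes grown with compound for 44 hours at 28 °C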
p97 ATPase inh – human p97 ATPase inhibition. 220,000 tested, 0.42% active. AID 1481. P55072. recombinant p97 ATPase, Kinase-Glo ATP luminescence, 3 h. inhibition, % at 8 µM; in the data active = inhibition above about 15%
Target sequence (P55072 whole entry, looked up): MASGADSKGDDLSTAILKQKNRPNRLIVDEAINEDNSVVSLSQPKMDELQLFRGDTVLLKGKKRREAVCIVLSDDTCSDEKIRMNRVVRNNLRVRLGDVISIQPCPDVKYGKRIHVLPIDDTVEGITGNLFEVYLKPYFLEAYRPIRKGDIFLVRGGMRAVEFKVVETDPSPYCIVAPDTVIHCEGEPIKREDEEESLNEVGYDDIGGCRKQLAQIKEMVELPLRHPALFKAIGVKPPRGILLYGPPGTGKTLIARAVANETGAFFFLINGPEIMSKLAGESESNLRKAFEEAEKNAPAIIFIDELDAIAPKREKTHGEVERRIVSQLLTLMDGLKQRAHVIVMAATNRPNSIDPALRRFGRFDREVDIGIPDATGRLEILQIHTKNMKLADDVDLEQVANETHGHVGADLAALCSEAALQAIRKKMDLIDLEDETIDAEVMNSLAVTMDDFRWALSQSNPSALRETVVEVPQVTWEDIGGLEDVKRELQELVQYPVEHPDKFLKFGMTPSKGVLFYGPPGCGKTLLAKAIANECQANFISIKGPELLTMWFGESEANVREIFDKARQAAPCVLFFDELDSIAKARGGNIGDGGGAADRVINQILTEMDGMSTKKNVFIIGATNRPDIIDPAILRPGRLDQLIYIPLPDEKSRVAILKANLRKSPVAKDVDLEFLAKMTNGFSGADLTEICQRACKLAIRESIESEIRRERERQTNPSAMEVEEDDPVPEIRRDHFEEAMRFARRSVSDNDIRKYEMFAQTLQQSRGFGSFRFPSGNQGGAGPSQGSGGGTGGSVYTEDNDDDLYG
ROMK primary – modulators of human ROMK potassium channel; Tet-inducible ROMK, thallium flux fluorescence; actives lie on both sides; B-score at 10 µM; AID 1918; 130,000 tested, 2% active; P48048;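 active = signal ratio slope over the read window, or its plate-corrected B-score, at least 3 SD from the plate mean, either direction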;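 note: B-score of the F/F0 ratio slope over 7 to 12 s after thallium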
Hits are given with their value.

For CNc1ccccc(-c2ccc3ccccc3n2)c1=O the results were HCT116 PTEN-null inactive, bCat KO growth inactive, INS promoter inh inactive, L major viab inactive, p97 ATPase inh inactive and ROMK primary inactive.
Cc1cccc(Nc2nc(N)nc(CN3CCC(C)CC3)n2)c1C was read as HCT116 PTEN-null inactive, bCat KO growth inactive, INS promoter inh 100, L major viab inactive and p97 ATPase inh inactive.
For COc1ccc(NS(=O)(=O)c2cc(NC(=O)c3ccc(C)o3)ccc2N2CCCCC2)cc1 the results were HCT116 PTEN-null inactive, bCat KO growth inactive, INS promoter inh inactive, L major viab 99, p97 ATPase inh inactive and ROMK primary inactive.
CC(=O)Nc1ccc(NS(=O)(=O)c2c(Cl)cccc2Cl)cc1 was read as p97 ATPase inh inactive.
`O=C(N/N=C1\CCCc2ccccc21)c1ccc([N+](=O)[O-])cc1Cl` gave HCT116 PTEN-null inactive, bCat KO growth inactive, INS promoter inh inactive, L major viab 94 and p97 ATPase inh inactive.
`C=CCOc1cccc(/C=C2\C(=O)N(Cc3ccc(C)cc3)C(C)=C2C(=O)OC)c1` gave HCT116 PTEN-null inactive, bCat KO growth inactive, L major viab 92.2, p97 ATPase inh inactive and ROMK primary inactive.
`CCc1ccc(OCCOCC(O)CNC(C)(C)C)cc1` (stereo unspecified) gave HCT116 PTEN-null inactive, bCat KO growth inactive, L major viab inactive and p97 ATPase inh inactive.
Screening Cc1ccc(Cl)cc1NC(=O)COC(=O)c1ccc(COc2ccc3c(C)cc(=O)oc3c2)cc1 returned HCT116 PTEN-null inactive, bCat KO growth inactive, INS promoter inh inactive, L major viab 55, p97 ATPase inh inactive and ROMK primary inactive.
`CC(=O)C(Sc1ncnc2sc3c(c12)CCCC3)C(C)=O` gave INS promoter inh inactive, L major viab inactive, p97 ATPase inh inactive and ROMK primary inactive.
COc1c(C)cccc1C(=O)Nc1ccc(CN2CCOCC2)cc1 was read as HCT116 PTEN-null inactive, bCat KO growth inactive, INS promoter inh inactive, L major viab 98 and p97 ATPase inh inactive.
Screening CC(C)C(=O)N1CCN(c2ccc(NC(=O)c3ccc4c(c3)OCCO4)cc2Cl)CC1 returned HCT116 PTEN-null 1.7, bCat KO growth 1.3, INS promoter inh inactive, L major viab inactive, p97 ATPase inh inactive and ROMK primary inactive.
Screening FC(F)(F)c1nc(Oc2ccccc2)c2ccccc2n1 returned HCT116 PTEN-null inactive, bCat KO growth inactive, INS promoter inh inactive, L major viab inactive and p97 ATPase inh inactive.
Screening O=C(Nc1ccccn1)c1ccc([N+](=O)[O-])o1 returned HCT116 PTEN-null inactive, bCat KO growth inactive, INS promoter inh inactive, L major viab 99 and p97 ATPase inh inactive.
`CSCCCNC(=O)c1ccc(OC2CCN(CCc3ccccc3)CC2)cc1` gave L major viab 75, p97 ATPase inh inactive and ROMK primary inactive.
For Cc1ccc(S(=O)(=O)N2CCC(C(=O)O)CC2)cc1 the results were L major viab inactive, p97 ATPase inh inactive and ROMK primary inactive.
Screening O=C(N/N=C/c1c(-c2ccccc2)[nH]c2ccccc12)c1cccnc1 returned L major viab inactive, p97 ATPase inh inactive and ROMK primary inactive.
`COC(=O)c1c(NC(=O)COC(=O)Cn2cnc3ccccc32)sc2c1CCCC2` gave HCT116 PTEN-null inactive, bCat KO growth inactive, INS promoter inh inactive, L major viab inactive, p97 ATPase inh inactive and ROMK primary inactive.
`CCCOc1ccc(N2CC(C(=O)NC3=NCCS3)CC2=O)cc1` (stereo unspecified) gave INS promoter inh inactive, L major viab inactive and p97 ATPase inh inactive.
`Cc1ccc(-c2nc3c(c(=O)c4ccccc4n3C)c(=O)n2-c2ccccc2)cc1` gave HCT116 PTEN-null inactive, bCat KO growth inactive, INS promoter inh inactive, L major viab inactive and p97 ATPase inh inactive.
Cn1c(=O)c2c(nc(NCCCN3CCOCC3)n2Cc2ccc(Cl)c(Cl)c2)n(C)c1=O was read as INS promoter inh inactive, L major viab 99 and p97 ATPase inh inactive.
Screening Cc1ccc(CNC(=O)C2C3C=CC(C3)C2C(=O)O)cc1 (stereo unspecified) returned HCT116 PTEN-null inactive, bCat KO growth inactive, INS promoter inh inactive, L major viab inactive, p97 ATPase inh inactive and ROMK primary inactive.
`O=S(=O)(c1ccc(OCC(O)CN2CCc3ccccc3C2)cc1)N1CCOCC1` (stereo unspecified) gave HCT116 PTEN-null inactive, bCat KO growth inactive, INS promoter inh inactive, L major viab 62, p97 ATPase inh inactive and ROMK primary inactive.
`CCOc1ccc(C2C([N+](=O)[O-])=C(C)N(C)C(=O)N2C)cc1OC` (stereo unspecified) gave L major viab 56, p97 ATPase inh inactive and ROMK primary inactive.
Screening O=C(NCCCl)Nc1cccnc1Cl returned L major viab inactive, p97 ATPase inh inactive and ROMK primary inactive.
For N=C1S/C(=C\c2ccco2)C(=O)N1c1nccs1 the results were L major viab 90, p97 ATPase inh inactive and ROMK primary inactive.
`O=C(c1nc2ncccn2n1)N1CCN(c2ccccc2)CC1` gave HCT116 PTEN-null inactive, bCat KO growth inactive, INS promoter inh inactive, L major viab 90 and p97 ATPase inh inactive.
`Cc1ccc(NC(=O)COc2ccc(C3SCCS3)cc2)cc1` gave HCT116 PTEN-null inactive, bCat KO growth inactive, INS promoter inh inactive, L major viab inactive, p97 ATPase inh inactive and ROMK primary inactive.
`O=CN(c1ccccc1)c1ccc2ccccc2c1` gave L major viab inactive and p97 ATPase inh inactive.
Screening OC(COC(c1ccccc1)c1ccccc1)CN1CCCCC1 (stereo unspecified) returned HCT116 PTEN-null inactive, bCat KO growth inactive, INS promoter inh inactive, L major viab 99 and p97 ATPase inh inactive.
Screening OC(COc1ccc(CNCCc2ccccc2F)cc1)CN1CCCCC1 (stereo unspecified) returned L major viab 78, p97 ATPase inh inactive and ROMK primary inactive.
For COCCn1nnnc1C(c1ccc(OC)cc1)N1CCC(C)CC1 (stereo unspecified) the results were HCT116 PTEN-null inactive, bCat KO growth inactive, L major viab inactive and p97 ATPase inh inactive.
`Cc1nnn(C23CC4CC(CC(CC(=O)Nc5ccc(C)c(C)c5)(C4)C2)C3)n1` gave HCT116 PTEN-null inactive, bCat KO growth inactive, INS promoter inh inactive, L major viab 68, p97 ATPase inh inactive and ROMK primary inactive.
Screening CCc1ccc(/C=C2\SC(=S)N(CCC(=O)N3CCN(C)CC3)C2=O)cc1 returned L major viab 99, p97 ATPase inh inactive and ROMK primary inactive.
